Results reported in the supplement of paper PMC6555819.

Columns and labels:
Test in all cases: PBM binding z-score (relative to random genomic background probes); higher = stronger binding; sequences stand for … in GC…GCGATTGACAGCGTAGAATGAAGG
[1] = tested on: RARb homodimer (NR concentration 270 nM)
Summary of the method: (§1)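 Regression normalization was applied to scanned fluorescence from custom Agilent 4×180K protein-binding microarrays. Before scanning, arrays were incubated 1 h with ligand-free nuclear receptor dimers, and binding was detected with antibodies against each partner (one per run). Binding z-scores use the random background probes as reference.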

[2] = tested on: RARg:RXRa (NR concentration 270 nM, RXRa partner concentration 90 nM)
Summary of the method: as §1

[3] = tested on: RARg homodimer (NR concentration 270 nM)
Summary of the method: as §1

[4] = tested on: RXRa DBDmut IVT, anti-RXR (DBD mutation: RXRa K156A/R161A, NR concentration 90 nM)
Summary of the method: as §1

[5] = tested on: RXRa homodimer (NR concentration 180 nM)
Summary of the method: as §1

[6] = tested on: THRa:RXRa (NR concentration 90 nM, RXRa partner concentration 90 nM)
Summary of the method: as §1

[7] = tested on: THRa homodimer (NR concentration 90 nM)
Summary of the method: as §1

[8] = tested on: VDR homodimer (NR concentration 270 nM)
Summary of the method: as §1

Sequence	PBM binding z-score [1]	PBM binding z-score [2]	PBM binding z-score [3]	PBM binding z-score [4]	PBM binding z-score [5]	PBM binding z-score [6]	PBM binding z-score [7]	PBM binding z-score [8]
GCTAGCAGGACATTTGGGTCACTCAATGACGGGC	1.56	0.785	0.992	0.736	0.598	1.81	0.828	0.846
ACAAGCAGGCCAAGTTTGGGTCACTCAAACAAAG	2.34	2.8	1.88	-0.286	1.1	2.47	0.738	-0.0153
TCTTGTAGATCAATCGAGGTTAAGAAAGTGCGCT	0.899	0.6	0.164	0.612	1.01	3.5	0.268	0.299
CTCGAAAGGTCGTGCTCTGGTGAGTATACCAAAC	2.73	4.35	3.14	2.01	4.69	2.61	0.441	0.997
CAGCCTAGGTCAGCGCCAGTATAGGAGGAACGTT	2.6	2.85	4.04	0.449	1.55	2.05	0.498	-0.621
CCTAGTTGGTCAGGAGGTCACGCACCGGATATGA	4.9	5.68	4.98	0.815	5.93	3.94	2.78	2.71
AGAATGAGGTTAAGCTCAGGGAAACAGAATACAT	0.601	2.43	1.72	1.26	2.59	2.67	0.503	-0.00367
ACTATTAGATGACTTAGGGCAACCGATACGACGC	1	0.918	1.25	0.754	0.767	1.04	0.469	0.377
TTACCAAGGTGAAGGTTGTTGATCCCTCTGTAGA	1.02	0.564	0.48	-0.157	0.836	2.06	0.718	-0.156
GCAGTCAGGTGAAACGCAGGTAACTCAGGGTGGC	0.205	0.634	0.376	-0.235	0.237	1.8	0.308	-0.682
CCTGCTAGGTCATGGTTAGCTAATCTACAGTATG	2.79	4.02	4.34	1.43	2.52	2.99	1.03	-0.043
TCAGACAGGTGACGGTAACTCAGGTACGCAGTCG	0.517	0.188	0.328	0.683	0.84	0.492	0.00718	-0.0333
TAGCCTAGGTCAGACCGGGCCAGTATACGCTATA	2.24	2.62	3.34	-0.68	1.38	3.99	-0.0936	-0.324
TCTCGGAGGACACGAAGGTCATAGCTTTCCAGAG	3.93	4.04	4.13	1.41	3.28	3.55	1.66	3.09
AACTCTAGGTAAAGTTCAGTGAAAGATCGATAGA	2.3	1.97	2.32	1.44	1.19	0.938	-0.396	1.64
CCGAGTAGGTTATGGGGGATTCAGGCAACGGTGA	1.28	1.3	1.08	0.281	0.959	1.58	1.7	1.12
CCTGCTATGTCAATGGTCAGCTAAAGCAGCTCGC	0.33	0.00581	0.0986	0.386	-0.174	-0.688	-0.637	-0.777
AATAAAGGGTCACTAGGCCAGAGTAGGTACGAAT	4.18	5.83	6.43	2.48	5.89	2.82	0.263	2.36
TCTTGTAGATCCATAGAGGTTAAGAAAGTGCGCT	1.25	0.611	0.378	0.691	1.1	1.07	-0.276	0.319

Sequence	PBM binding z-score [1]	PBM binding z-score [2]	PBM binding z-score [3]	PBM binding z-score [4]	PBM binding z-score [5]	PBM binding z-score [6]	PBM binding z-score [7]	PBM binding z-score [8]
ACTTACGGGTCAACGAGTTTATAGCACGCGTATA	3.4	5.13	5.14	3.3	5.62	3	0.511	6.13
ACTATTAGTTGAGATGAGGGCAACCGATAGGTTG	1.05	0.932	0.979	0.642	0.671	2.84	0.833	1.18
TGACCAAGGTGAAAGGTCGTTGATGCACGCCTTG	2.49	4.18	2.09	0.0698	5.72	3.35	0.487	1.31
CTGCCAAGGTGAACAAGGTCGTTGATTACTATTC	2	1.66	1.29	1.04	1.58	3.07	1.67	1.56
ACTAGCAGGACAAGTTTGGGTCACTCAAACAAAG	2.28	1.51	1.55	0.164	0.931	2.62	1.42	0.216
TCTTGTAGATCAATGGTTAAGAAAGCCGAAGCCT	-0.529	-0.0652	-0.444	0.768	0.123	-0.193	-0.412	-0.25
TAGCCTAGGTCATTAGGCCAGTATAGTACGCATC	2.93	3.47	3.8	1.54	2.1	2.4	0.34	0.922
TCTTGTAGATCAAAGGTTCAGAAAGCCGAAGCCT	0.917	0.795	0.335	1.32	1.29	0.166	-0.308	1.5
AGTCAAAGTTAACTAGGTAACGTAAGATTCAGCT	-0.331	0.302	0.566	-0.266	0.258	0.564	-0.252	-0.183
CGAACTAGGTAATCCAGGACAGTGAATACATTGA	-0.194	0.0775	0.29	0.502	-0.0168	1.85	0.946	-0.254
ATCGAAAGGTCGTGAGGTTAGTATACAGAAAGGC	3.14	4.88	4.09	1.9	5.43	3.2	1.07	1.84
GCGACTGGGGCAAAGCAGGTTACCAAAAGGTTGG	1.39	0.739	0.527	-0.337	0.52	3.28	-0.199	-0.329
CCTAGCAGGACAGGGTCACTCAAGCATTTCGCTT	2.77	3.14	2.23	1.06	3.54	3.19	1.44	1.5
CCAGACCGGTGAAAGGTAACTCAGTCTGGTACGC	0.414	0.36	-0.096	-0.727	0.696	0.429	-0.178	-0.186
TCTCGGAGGACACGTAGGTCAGAGCTTTCCAGAG	2.65	2.17	2.67	0.656	1.04	2.44	0.686	0.567
TAGCCTAGGTCATGGGTCAGTATACCACGCGAAC	3.88	5.09	5.02	0.71	4.72	3.51	1.65	1.29
TGAATGAGGTCATAAGATCAGGGAACGTTGCAAA	3.34	5.65	5	3.74	5.88	3.85	2.43	3.77
ATCTCTAGGTAACCATGTTCAGTGAATGCCGAAC	0.332	0.315	0.421	0.392	0.272	0.812	0.66	0.0942
ATCGAAAGGTCTACGAGGTGAGTATACACCGTTT	1.01	1.32	1.56	-0.0758	1.11	2.26	0.606	0.124

Sequence	PBM binding z-score [1]	PBM binding z-score [2]	PBM binding z-score [3]	PBM binding z-score [4]	PBM binding z-score [5]	PBM binding z-score [6]	PBM binding z-score [7]	PBM binding z-score [8]
ACTAGCAGGCCATGGGTCACTCAAGATTAGTCCG	2.1	1.88	2.07	-0.507	1.75	1.42	-0.31	-0.0856
TCTTGAAGATCAAAGGTTAAGAAAGCCGAAGCCT	1.32	2.04	0.685	0.731	3.74	1.37	-0.659	-0.364
CAAACTAGGTCAAACGTCAAAGTCGAGCCAACCA	2.99	4.6	4.53	2.28	4.16	3.13	0.831	1.04
CCTACTGGACCAAAAAGGTCATTGATGCCGATAA	4.26	4.54	4.04	1.08	5.04	3.33	1.43	3.2
ATCTCTAGGTAACAAAGTTCAGTGAATGCCGAAC	2.76	2.04	1.99	0.878	1.36	1.56	0.601	2.02
GCGGCTAGGTCAACTGATGGTCAGCTAAAGCTCG	3.7	5.19	5.19	1.17	2.84	2.95	0.698	-0.00796
CCTACTGGGCCATTCAGAGGTCATTTATCATATG	3.73	3.91	2.73	1.47	3.27	3.12	1.45	4.04
CCTTACGGCTCACTGACAGGTTATAGCATTTGGA	0.213	0.216	0.301	0.689	0.388	0.0321	0.195	-0.0205
ACTAGTTGGTCAGCTGAGGACACACACAATTCGG	1.64	1.18	1.82	0.558	0.282	4.7	4.2	0.259
TAGCCTAGGACATTCAGGGGCCAGTATAGAAAGC	0.77	0.352	0.546	-0.698	-0.1	0.588	-0.132	-0.236
ATCGAAAGGTCGACGAGGTGAGCATACACCGTTT	2.94	4.4	4.53	1	4.49	3.75	1.18	0.518
GCTAGTAGTTGAAAGGGCAACCGAATGATTCTCG	1.73	1.22	0.96	0.488	1.47	0.474	-0.735	-0.34
GCTAGTTGGTCAGTACAAGGTCACACACCGGTCG	4.39	4.09	3.66	0.602	3.47	4.02	4	2.53
ATCTCTAGGTAAAGATCGTTCAGTGAATGCAAAT	0.111	0.0557	0.231	-0.238	-0.178	0.22	-0.0507	0.139
TCATATAGGGAAATGCTAGGTGAAAGTCCGATCT	0.336	0.235	0.101	1.66	0.678	0.846	0.365	0.19
CCTAGCAGGCCAACCTGGGTCACTCAAGGCTTGA	2.56	1.54	2.02	-0.209	1.23	3.63	0.233	-0.163
GTACCAAGGTGAAAAGGTCGTTGATGAGTAGGCG	3.49	4.66	2.59	0.369	3.57	2.58	0.7	1.7
ATCTCTAGGTAAAAGTTCAGTGCATCCCGAGGAT	2.59	1.85	1.81	0.951	1.49	1.43	0.48	2.21
